Peg3 promoter: inhibitors of Peg3 promoter; HeLa PEG-Prom luciferase reporter, luminescence, overnight; inhibition, % at 20 µM; hit rate 1.7% among 360,000;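 active means inhibition of at least 50% at 20 µM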
CF NFkB block: cystic fibrosis NF-kB activation inhibition. KKLEB NF-kB-GFP reporter, PAF-induced, GFP fluorescence overnight. inhibition, % at 5 µM. hit rate 0.86% among 360,000. AID 588850;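 active means at least 50% inhibition at 5 µM, scaled per plate between neutral and stimulator controls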;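 further: PAF is a Pseudomonas aeruginosa culture filtrate used as stimulus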
HIF-2a block: HIF-2a inhibition; 786-0 RCC cells HIF-2a reporter, luciferase luminescence, overnight; inhibition, % at 18.8 µM; hit rate 0.72% among 360,000;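 active means inhibition of the luminescence signal of 40% or more relative to plate controls, in a single-dose primary screen at 18.75 µM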
B2AR ag: agonists of human beta-2 adrenergic receptor inducing internalization; hit rate 0.43% among 340,000; Am2.2-beta2AR cells, FAP receptor internalization, flow cytometry; response, % (concentration not given with the values); P07550;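 active means response above a set limit, near 3 SD of response in nonfluorescent compounds, cut at about 42% in these data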
Target sequence (P07550 whole entry, looked up): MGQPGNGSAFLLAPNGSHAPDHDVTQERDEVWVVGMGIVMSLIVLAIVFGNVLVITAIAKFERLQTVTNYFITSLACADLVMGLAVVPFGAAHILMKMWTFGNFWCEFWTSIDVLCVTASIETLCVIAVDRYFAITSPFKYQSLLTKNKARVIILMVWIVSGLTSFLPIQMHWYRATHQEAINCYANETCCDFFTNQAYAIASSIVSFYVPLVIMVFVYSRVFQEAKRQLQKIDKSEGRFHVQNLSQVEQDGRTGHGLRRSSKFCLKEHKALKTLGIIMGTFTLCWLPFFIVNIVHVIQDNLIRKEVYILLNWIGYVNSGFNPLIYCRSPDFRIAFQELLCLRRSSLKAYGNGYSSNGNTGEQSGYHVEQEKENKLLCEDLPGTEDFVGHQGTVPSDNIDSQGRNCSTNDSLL
KKLEB tox: CF airway cell cytotoxicity counter-screen; KKLEB CF airway cells viability, ATPlite luminescence, overnight; stronger effect = lower value; cells stimulated with P. aeruginosa culture filtrate; activity change (cytotoxicity), % at 5 µM; hit rate 0.36% among 360,000;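 active means corrected activity change at or below -50% at 5 µM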
TRPM1 prom inh: MITF TRPM1 promoter inhibition in SK-MEL-5 cells; AID 488899; hit rate 0.83% among 330,000; SK-MEL-5 TRPM1 promoter luciferase, 24 h; inhibition, % at 12.5 µM;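 active means mean inhibition across replicates of 60% or more, whatever share of single replicates reaches that level; inconclusive means some that reach 60%, reason not given; inactive means mean inhibition across replicates below 60%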
Numbers stand for hits; – = inactive; ? = inconclusive; · = not tested or not shown. Most compounds without a hit are left out; they make up all but 2.8% or so of the library.

SMILES	Peg3 promoter	CF NFkB block	HIF-2a block	B2AR ag	KKLEB tox	TRPM1 prom inh
Cc1cc2c(cc1C)-n1nnnc1C(N1CCN(CC(=O)N3CCCC3)CC1)C(=O)N2 (stereo unspecified)	·	·	–	·	·	·
COc1ccc(Nc2sc(C(=O)c3ccc(Cl)cc3)c(N)c2C(=O)Nc2ccccc2OC)cc1	–	–	–	–	–	–
COc1cc2c3c(cccc3c1)C(=O)N(CCN1CCCC1)C2=O	102	–	–	·	–	·
O=C(NCc1ccc(Cl)nc1)c1csc(COCCO)n1	–	–	–	·	–	·
COc1ccc(-n2ncc3c(N4CCCCC4)ncnc32)cc1	81	–	81	–	-82	84
CCOC(=O)[C@]12CCCC=C1N(Cc1ccccc1)C(=O)[C@H](CC(=O)N1CCN(C(=O)c3ccco3)CC1)C2	·	·	–	·	·	·
CCOC(=O)C1=CCN(S(=O)(=O)c2cccc(Cl)c2)C1c1ccc(F)cc1 (stereo unspecified)	–	–	–	·	–	·
O=C(NCc1ccccc1)NC1(C(=O)Nc2ccc3c(c2)OCCO3)CCCCC1	–	–	–	–	–	64.5
O=C(CCCN1C(=O)/C(=C/c2ccccc2)SC1=S)Nc1ccc(C(=O)O)c(O)c1	–	–	–	–	–	–
COc1cc(C2C3=C(COC3=O)Oc3cc4c(cc32)OCO4)cc(OC)c1OC(C)=O (stereo unspecified)	–	67	–	–	–	–
CC(C)(C)c1nnc(N/N=C/c2cc(Br)ccc2O)n(N)c1=O	72.9	–	–	–	–	67.8
[O-][n+]1ccc(CC(O)(C(F)(F)F)C(F)(F)F)cc1	–	–	–	·	–	·
CCOC(=O)C1C(C(=O)OCC)C2C(=O)C3C(C(=O)OCC)C(C(=O)OCC)C3C(=O)C12 (stereo unspecified)	–	–	–	·	–	·
CCOc1ccc(-n2c(C)cc(C(=O)CCl)c2C)cc1	111	–	–	46	–	69
O=C(Nc1ccccc1Cl)c1ccccc1CC(O)(c1ccccc1)c1ccccc1	–	–	–	·	–	·
COC(=O)C[C@H]1C=C[C@H](NC(=O)Nc2ccccc2)[C@@H](CO)O1	·	·	–	·	·	·
CC1CCc2cc(F)ccc2N1C(=O)CSc1nnc2c(n1)[nH]c1ccccc12 (stereo unspecified)	64.6	–	–	–	–	–
CCCC(=O)O[C@]1(C(=O)COC(C)=O)CC[C@H]2[C@@H]3C[C@H](F)C4=CC(=O)C=C[C@]4(C)[C@@]3(F)[C@@H](O)C[C@@]21C	–	63	–	–	–	–
O=C(NCC1CCCO1)c1cccc2c1C(=O)c1ccc(N3CCC(Cc4ccccc4)CC3)cc1S2(=O)=O (stereo unspecified)	63	–	–	–	–	–
NC(=O)/C=C/C(=O)Nc1ccc(Cl)cc1	62.5	–	–	–	–	–
COc1ccc(/C=C\C(=O)O[C@@H]2C(O)C(O[C@@H]3OC(C)[C@H](O[C@@H]4OCC(O[C@H]5O[C@H](CO)[C@@H](O)C(O)C5O)C(O)C4O)C(O)C3O)[C@H](OC(=O)[C@]34CCC(C)(C)C[C@@H]3C3=CCC5[C@@]6(C)CC(O)C(O[C@@H]7OC(CO)C(O)[C@H](O)[C@H]7O)[C@@](C)(C(=O)O)C6CC[C@@]5(C)[C@]3(CO)CC4)O[C@H]2C)cc1 (stereo partly specified)	51	–	–	–	–	68
O=C(NC1CCN(Cc2ccccc2)CC1)c1ccc(CS(=O)c2ccccc2Cl)o1 (stereo unspecified)	–	–	–	·	–	·
Cc1ccc(C)c(C(O)c2ncc(-c3ccc4ccccc4c3)[nH]2)c1 (stereo unspecified)	–	–	–	·	–	·
CC(C)C[C@H]1COc2cc(N3CCC[C@@H]3CO)ccc2S(=O)(=O)N1	·	·	–	·	·	·
O=C(CN1C(=O)/C(=C/c2ccc(F)cc2)SC1=S)N1CCN(CCc2ccccn2)CC1	51	–	–	–	–	–
SMILES	Peg3 promoter	CF NFkB block	HIF-2a block	B2AR ag	KKLEB tox	TRPM1 prom inh
Cc1ccccc1-c1csc(C(O)(c2ccccc2)C(F)(F)F)n1 (stereo unspecified)	–	–	–	·	–	·
O=C(Nc1ccc(Oc2cccc(C(F)(F)F)c2)nc1)c1ccco1	–	–	–	–	–	–
CC(=O)Nc1ccc(C(=O)N2CCCCC2c2cc(C(=O)NCc3cccnc3)no2)cc1 (stereo unspecified)	–	–	–	·	–	·
CCOC(=O)[C@]12CCCC=C1N(Cc1ccc3c(c1)OCO3)C(=O)[C@H](CC(=O)NCC13CC4CC(CC(C4)C1)C3)C2	·	·	–	·	·	·
CN(c1ccccc1)c1ccc(/C=C(/CCC(=O)O)c2nc3ccccc3s2)cc1[N+](=O)[O-]	57	–	–	–	–	–
COc1cccc(-c2cnc3c(NC=O)cc(-c4ccc(O)c(OC)c4)cn23)c1	69	–	–	·	–	·
CC(Nc1ccccc1CO)C(=O)Nc1cccc(Cl)c1Cl (stereo unspecified)	52.0	–	–	–	–	–
O=C(NCC(c1ccco1)N1CCN(c2ccccc2)CC1)C1CCCCC1 (stereo unspecified)	–	–	–	·	–	·
CC1(C(=O)NS(=O)(=O)c2cccc(C#N)c2)CCN1C(=O)CC1CC1 (stereo unspecified)	–	–	–	·	–	·
O=C(CCCN1C(=O)C(=Cc2ccc3c(c2)OCO3)SC1=S)Nc1ccc(C(=O)O)c(O)c1	–	–	51	·	–	·
CCN1CCC(O)(/C=C/c2ccc(C(C)C)cc2)C(C(=O)/C=C/c2ccc(C(C)C)cc2)C1 (stereo unspecified)	104	–	–	–	–	67
CN(C)CCCN(C(=O)c1ccc2c(c1)CCCC2)c1nc2ccc(Cl)cc2s1	107.7	–	–	–	–	–
Cc1nc(NC(=O)c2cccc(-c3cc4ccccc4oc3=O)c2)ccc1Br	79	–	–	–	–	–
O=C(c1cc2nc(-c3ccccc3)cc(-c3ccccc3)n2n1)N1CCN(C(=O)c2ccco2)CC1	50	–	–	–	–	–
CCOC(=O)c1ccc(NC(=O)C2CCN(S(=O)(=O)c3ccccc3)CC2)cc1	–	–	–	–	–	–
CSCCC(C(=O)Nc1c(C)cccc1C)n1c(-c2cnc(C)cn2)nc2ccccc21 (stereo unspecified)	·	·	–	·	·	·
COc1cc2c(cc1NC(=O)C(Cl)Cl)-c1ccc(NC(=O)C(Cl)Cl)cc1C2	96	–	–	–	–	74
N#C/C(=C(/O)CCl)c1nc2ccccc2[nH]1	–	–	–	–	–	80
Cc1cc2oc(C(=O)Nc3cccnc3)c(C)c2cc1C	–	–	–	–	–	–
CC(/C=C/c1cccc([N+](=O)[O-])c1)=N/NC(=O)c1cccnc1	–	–	–	–	–	–
Cc1ccc(NC(=O)CSc2ccccc2)cc1S(=O)(=O)N1CCCCC1	–	–	–	–	–	–
CCN1CCN(/C=N/c2nc3c(s2)CCCC3)CC1	55	–	–	–	–	?
COC(=O)/C=C1\OCc2cc(OC)c(OC)cc21	·	·	–	·	·	·
O=C1C=C(N2CCCCC2)c2ccccc2C1=O	100.0	100.4	46.4	–	-77.1	·
Cc1cc(C(=O)CSc2nc(N)cc(=O)[nH]2)c(C)n1CC1CCCO1 (stereo unspecified)	–	–	–	–	–	–
